Test results as given in PubChem BioAssay.
“And” between values parts separate entries of the source, which are not always exact repeats. Equal entries are not always repeated. The source made the active and inactive calls.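 How the source made its calls, unless noted: active means compounds whose cell count with miR-34 switched on is under 0.7 times the count with it off; inactive means the rest.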

Experiments:
[1] = sensitizers of A549 cells to miR-34 induction, primary screen, imaging, A549 dox-inducible miR-34, nuclei and caspase counts (AID 1347080); conditions: A549 miR-34 inducible, Hoechst nuclei count, 48 h
[2] = phospholipid biosynthesis inhibitors in animal cells, primary screen, cell-based, LOPAC library, screen 4 (AID 1347384; call rule not given here); conditions: phospholipid biosynthesis inhibition screen, at 10 µM
[3] = survival rescue of mitochondrial mutant cells in low glucose, primary screen, MELAS cybrids, Rieske KO mouse fibroblasts, CellTiter-Glo (AID 1508586;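 active means mean z-score across replicates of 1.96 or higher in either the MELAS or the Rieske mutant cell line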;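 further: z relative to plate mean and SD of compound and empty wells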)
[4] = target: NAD(+) hydrolase SARM1 (Homo sapiens) (UniProt Q6SZW1); test: SARM1 TIR NADase inhibitors, cell lysate, NAD-Glo luminescence (AID 1508614;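 active means compound whose remaining NAD level is above about 45 nM, limit read from the data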); conditions: SAM-TIR HEK293T lysate NADase, at 1 µM, stronger effect = higher value
[5] = target: Mitogen-activated protein kinase 7 (Homo sapiens) (UniProt Q13164); test: ERK5 transactivation activators in reporter cells, primary screen, cell-based, HTS (AID 1508626;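 active means luciferase signal above three times the same-plate solvent-only control wells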;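 further: luciferase driven by Gal4-ERK5 fusion binding five Gal4 sites before minimal TATA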); conditions: HeLa Gal4-ERK5 transactivation, 18 h, at 5 µM, stronger effect = higher value
[6] = viability rescue of complex I mutant cybrids, primary screen, cell-based, galactose medium, ATP luminescence (AID 1645843;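 active means z-score of at least 1.8 in each of two replicates, scored against plate mean and spread of sample wells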;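 further: positive z means more ATP and so rescue of galactose-driven cybrid death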); conditions: complex I mutant cybrid cells, 72 h, stronger effect = higher value
[7] = LFS_MB_P medulloblastoma growth inhibition, cell-based, chromothripsis tumors, cisplatin or BGB combos (AID 1671449; in the data active means inhibition above about 80%;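 further: cells exposed for 96 hours; 0% = vehicle DMSO and 100% = killing by high DMSO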); conditions: LFS_MB_P medulloblastoma cells
[8] = HDN33 neuroblastoma growth inhibition, cell-based, chromothripsis tumors, cisplatin or BGB combos (AID 1671450; in the data active means inhibition above about 80%;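 further: cells exposed to compound for four days; 0% = vehicle DMSO and 100% = cell killing by high DMSO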); conditions: HDN33 neuroblastoma cells, stronger effect = higher value
[9] = ICB984 medulloblastoma cell growth inhibition, synergistic combos for chromothripsis tumors, cisplatin or BGB combos (AID 1671451; call rule not given here;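 further: cells exposed for 96 hours before readout; 0% = vehicle DMSO and 100% = killing by high DMSO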); conditions: ICB984 medulloblastoma cells, drug combinations, stronger effect = higher value
[10] = LFS_MB_1R medulloblastoma cell growth inhibition, synergistic combos for chromothripsis tumors, cisplatin or BGB combos (AID 1671452; in the data active means inhibition above about 80%;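 further: cells exposed for 96 hours before readout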); conditions: LFS_MB_1R medulloblastoma cells, stronger effect = higher value
[11] = HTB85 osteosarcoma cell growth inhibition, synergistic combos for chromothripsis tumors, BGB or cisplatin IC20 combos (AID 1671453; in the data active means inhibition above about 80%;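 further: cells exposed for 96 hours before readout; 0% = vehicle DMSO and 100% = high DMSO killing control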); conditions: HTB85 osteosarcoma cells, drug combinations, stronger effect = higher value
[12] = CRL2098 osteosarcoma cell growth inhibition, synergistic combos for chromothripsis tumors, BGB or cisplatin IC20 combos (AID 1671454; in the data active means inhibition above about 80%;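 further: cells exposed for 96 h before readout; 0% = vehicle DMSO and 100% = killing by high DMSO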); conditions: CRL2098 osteosarcoma cells, drug combinations, stronger effect = higher value
[13] = HD-MB03 medulloblastoma cell growth inhibition, synergistic combos for chromothripsis tumors, BGB or cisplatin IC20 combos (AID 1671455; in the data active means inhibition above about 83%;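 further: 0% = vehicle DMSO and 100% = high DMSO as cytotoxic control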); conditions: HD-MB03 medulloblastoma cells, stronger effect = higher value
[14] = stronger effect = lower value, cell number ratio, induced over uninduced
[15] = measured here: relative caspase fold change +Dox/-Dox
[16] = measured here: total cells with miR-34 induction, stronger effect = lower value
[17] = measured here: total cells without miR-34 induction
[18] = MELAS cybrid survival, CellTiter-Glo 48 h, stronger effect = higher value
[19] = Rieske KO mouse fibroblast survival, CellTiter-Glo 72 h
[20] = measured here: combination with BGB IC40, at 0.05 µM

Sequence of Mitogen-activated protein kinase 7 (Homo sapiens) (Q13164 whole entry, looked up, the tested form may be a part): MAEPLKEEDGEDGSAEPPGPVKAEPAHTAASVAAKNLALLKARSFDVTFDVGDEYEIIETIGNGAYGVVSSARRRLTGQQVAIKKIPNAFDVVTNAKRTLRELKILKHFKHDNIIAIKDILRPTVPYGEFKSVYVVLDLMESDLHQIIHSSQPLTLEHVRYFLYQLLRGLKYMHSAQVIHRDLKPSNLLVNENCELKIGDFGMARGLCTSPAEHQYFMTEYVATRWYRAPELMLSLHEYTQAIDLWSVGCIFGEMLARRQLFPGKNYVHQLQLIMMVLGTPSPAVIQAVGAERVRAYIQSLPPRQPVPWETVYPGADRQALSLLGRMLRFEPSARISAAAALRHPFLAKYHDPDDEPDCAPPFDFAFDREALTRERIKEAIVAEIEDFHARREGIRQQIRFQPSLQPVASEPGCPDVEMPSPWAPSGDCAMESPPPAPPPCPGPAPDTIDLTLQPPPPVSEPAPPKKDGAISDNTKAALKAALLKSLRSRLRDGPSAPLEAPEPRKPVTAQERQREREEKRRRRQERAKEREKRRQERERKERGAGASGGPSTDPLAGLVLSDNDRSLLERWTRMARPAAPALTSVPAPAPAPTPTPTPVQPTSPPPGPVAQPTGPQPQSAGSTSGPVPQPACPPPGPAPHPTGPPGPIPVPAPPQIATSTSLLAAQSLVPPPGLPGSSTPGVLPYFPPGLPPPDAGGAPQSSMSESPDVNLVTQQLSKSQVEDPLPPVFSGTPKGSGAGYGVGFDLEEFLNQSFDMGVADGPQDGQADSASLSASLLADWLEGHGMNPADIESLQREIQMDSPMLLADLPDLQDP
Sequence of NAD(+) hydrolase SARM1 (Homo sapiens) (Q6SZW1 whole entry, looked up, the tested form may be a part): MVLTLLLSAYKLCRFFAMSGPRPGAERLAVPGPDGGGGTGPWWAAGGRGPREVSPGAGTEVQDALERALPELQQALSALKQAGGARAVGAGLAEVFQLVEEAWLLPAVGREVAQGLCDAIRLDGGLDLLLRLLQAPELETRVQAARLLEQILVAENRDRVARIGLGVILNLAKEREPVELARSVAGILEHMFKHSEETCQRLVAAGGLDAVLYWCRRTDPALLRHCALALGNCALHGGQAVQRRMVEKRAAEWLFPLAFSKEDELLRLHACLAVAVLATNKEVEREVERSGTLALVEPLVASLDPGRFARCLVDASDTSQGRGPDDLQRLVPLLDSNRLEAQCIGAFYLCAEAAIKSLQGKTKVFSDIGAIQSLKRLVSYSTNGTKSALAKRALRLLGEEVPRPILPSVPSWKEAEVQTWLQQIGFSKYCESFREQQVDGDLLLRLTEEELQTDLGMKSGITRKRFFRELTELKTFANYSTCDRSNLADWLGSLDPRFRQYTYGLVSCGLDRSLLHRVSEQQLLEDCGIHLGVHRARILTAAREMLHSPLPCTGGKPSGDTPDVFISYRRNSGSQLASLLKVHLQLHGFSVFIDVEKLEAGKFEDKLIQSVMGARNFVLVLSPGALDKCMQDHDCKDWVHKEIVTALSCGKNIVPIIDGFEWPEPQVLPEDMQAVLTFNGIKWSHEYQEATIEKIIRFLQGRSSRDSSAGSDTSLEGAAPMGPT

What does the source list for `CCn1cc(C(=O)O)c(=O)c2cc3c(cc21)OCO3`?
fold change [1, 14]: 1.06 (inactive) and 0.943 (inactive) and 0.852 (inactive); fold change [1, 15]: 0.823 and 1.43 and 2.84; cell count [1, 16]: 10300 and 9150 and 11200; cell count [1, 17]: 9710 and 9700 and 13200; outcome [2]: inactive; z-score [3, 18]: 0.663 (inactive); z-score [3, 19]: 0.252; remaining NAD [4]: 10 nM (inactive); luciferase signal [5]: 88 AU (inactive); z-score [6]: 0.245 (inactive); inhibition ([7]; at 0.5 µM, stronger effect = higher value): -36.8% (inactive); inhibition ([7]; measured here: combination with BGB IC20, at 0.005 µM): -15.7%; inhibition ([7]; measured here: combination with BGB IC40, at 0.005 µM): -20.3%; inhibition [7, 20]: -2.68%; inhibition ([7]; measured here: combination with cisplatin, at 0.5 µM, stronger effect = higher value): -50%; inhibition ([7]; measured here: combination with cisplatin, at 5 µM, stronger effect = higher value): -47.2%; inhibition ([8]; BGB combo, at 5 µM): -6.85%; inhibition ([8]; at 0.5 µM): 11.7% (inactive); inhibition ([8]; cisplatin combo, at 5 µM): -11.4%; inhibition ([8]; measured here: with BGB IC20 combination, at 0.5 µM): 31.7%; inhibition ([8]; measured here: with cisplatin IC20 combination, at 0.5 µM): -3.7%; inhibition ([8]; single agent, at 5 µM): 13.3%; inhibition ([9]; BGB IC20 combo, at 0.005 µM): -17.2%; inhibition ([9]; BGB IC40 combo, at 0.005 µM): 7.28%; inhibition ([9]; BGB IC40 combo, at 0.05 µM): 6.59%; inhibition ([9]; at 0.5 µM): -11.6% (inactive); inhibition ([9]; cisplatin combo, at 0.05 µM): 6.59%; inhibition ([9]; cisplatin combo, at 0.5 µM): -23.1%; inhibition ([9]; cisplatin combo, at 5 µM): 6.27%; inhibition ([9]; measured here: 5 uM single agent, at 5 µM): -34.2%; inhibition ([10]; at 0.5 µM): 0.84% (inactive); inhibition [10, 20]: -15.9%; inhibition ([10]; measured here: combination with cisplatin, at 0.5 µM): -7.75%; inhibition ([10]; measured here: combination with cisplatin, at 5 µM): -5.64%; inhibition ([11]; at 0.5 µM): -2.07% (inactive); inhibition ([11]; measured here: with BGB IC20, at 0.5 µM): -19.1%; inhibition ([11]; measured here: with BGB IC20, at 5 µM): -10.5%; inhibition ([11]; measured here: with cisplatin IC20, at 0.5 µM): 12%; inhibition ([11]; measured here: with cisplatin IC20, at 5 µM): 2.66%; inhibition ([11]; single agent, at 5 µM): -16.7%; inhibition ([12]; at 0.5 µM): -34.7% (inactive); inhibition ([12]; measured here: combination with BGB at IC20, at 0.5 µM): -42.4%; inhibition ([12]; measured here: combination with cisplatin at IC20, at 0.5 µM): -29.3%; inhibition ([13]; at 0.5 µM): 1.11% (inactive); inhibition ([13]; measured here: combo with BGB at IC20, at 0.5 µM): -0.045%; inhibition ([13]; measured here: combo with cisplatin at IC20, at 0.5 µM): -3.84%

What does the source list for `CCN1CCC[C@H]1CNC(=O)c1c(O)c(Cl)cc(Cl)c1OC`?
fold change [1, 14]: 1 (inactive) and 0.9 (inactive) and 0.875 (inactive); fold change [1, 15]: 1.23 and 0.728 and 0.77; cell count [1, 16]: 9930 and 9080 and 9820; cell count [1, 17]: 9900 and 10100 and 11200; outcome [2]: inactive; z-score [3, 18]: -0.782 (inactive) and -0.532 (inactive); z-score [3, 19]: -0.0598 and -0.803; z-score [6]: 0.525 (inactive) and -0.165 (inactive) and 0.41 (inactive)

Which fold change [1, 14] does the source give for `CCN1CCC[C@H]1CNC(=O)c1cc(S(N)(=O)=O)ccc1OC` here?
The fold change was 1.01 (inactive) and 0.997 (inactive) and 0.936 (inactive).

And the fold change [1, 15]?
The fold change was 1.51 and 0.827 and 1.56.

And the cell count [1, 16]?
The cell count was 10700 and 9240 and 9830.

And the cell count [1, 17]?
The cell count was 10600 and 9270 and 10500.

What about the outcome [2] of the same molecule?
The outcome was “inactive”.

What about the z-score [3, 18] of the same molecule?
The z-score was 0.469 (inactive).

What about the z-score [3, 19] of the same molecule?
Its z-score is 0.62.

And the z-score [6]?
The z-score was 0.65 (inactive) and 0.075 (inactive) and 0.505 (inactive).

Which fold change [1, 14] does the source give for `Cc1cc(N)c2ccccc2[n+]1CCCCCCCCCC[n+]1c(C)cc(N)c2ccccc21` here?
Its fold change is 1.04 (inactive) and 0.959 (inactive).

And the fold change [1, 15]?
Its fold change is 1.28 and 1.58.

And the cell count [1, 16]?
The cell count was 1900 and 2180.

What about the cell count [1, 17] of the same molecule?
Its cell count is 1830 and 2270.

And the outcome [2]?
Its outcome is “inactive”.

And the z-score [3, 18]?
The z-score was -3.39 (inactive).

And the z-score [3, 19]?
The z-score was -2.46.

And the remaining NAD [4]?
Its remaining NAD is 10 nM (inactive).

What about the z-score [6] of the same molecule?
Its z-score is -1.04 (inactive).

For `NS(=O)(=O)c1cc2c(cc1Cl)NC(C1CC3C=CC1C3)NS2(=O)=O` (stereo unspecified), which fold change [1, 14] is on record?
Its fold change is 0.998 (inactive) and 0.957 (inactive) and 0.847 (inactive).

And the fold change [1, 15]?
Its fold change is 1.34 and 0.752 and 2.93.

What about the cell count [1, 16] of the same molecule?
The cell count was 9070 and 9210 and 11400.

What about the cell count [1, 17] of the same molecule?
Its cell count is 9090 and 9620 and 13400.

What about the outcome [2] of the same molecule?
Its outcome is “inactive”.

And the luciferase signal [5]?
The luciferase signal was 84 AU (inactive).

And the z-score [6]?
The z-score was 0.71 (inactive) and 0.55 (inactive).

For `CCc1c(C)[nH]c2c1C(=O)C(CN1CCOCC1)CC2` (stereo unspecified), which fold change [1, 14] is on record?
Its fold change is 1.14 (inactive) and 0.913 (inactive) and 0.969 (inactive).

What about the fold change [1, 15] of the same molecule?
Its fold change is 1.35 and 0.853 and 0.538.

What about the cell count [1, 16] of the same molecule?
Its cell count is 11100 and 9250 and 9310.

And the cell count [1, 17]?
The cell count was 9700 and 10100 and 9610.

And the outcome [2]?
The outcome was “inactive”.

And the z-score [3, 18]?
Its z-score is 0.0774 (inactive).

And the z-score [3, 19]?
The z-score was -0.448.

And the z-score [6]?
Its z-score is 0.39 (inactive) and -0.105 (inactive).
